Measured values published in PubChem BioAssay (NCATS).
Inconclusive results are not listed. The source made the active and inactive calls. Calls come from the whole dose curve; as a rule, active = well fitted inhibition curve with a large enough effect; inconclusive = small, poorly fitted or top-dose-only effect; inactive = flat fitted curve, though single readings scatter.

How the values were obtained:
Test in all cases: qHTS profiling for inhibitors of Plasmodium falciparum proliferation (AID 504749); note: nearly all actives have a fitted effect of over 60% in size
Conditions in all cases: P. falciparum in erythrocytes, SYBR Green DNA, 72 h; series mostly up to 28.7 µM
CP252 = tested on: CP252
In short: (§1)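 Parasite proliferation within erythrocytes, 72 h exposure. Endpoint: SYBR Green I fluorescence after overnight lysis at room temperature. Controls: 0.29 uM artemisinin, DMSO.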

CP256 = tested on: CP256
In short: as §1

CP262 = tested on: CP262
In short: as §1

CP265 = tested on: CP265
In short: as §1

CP268 = tested on: CP268
In short: as §1

CP269 = tested on: CP269
In short: as §1

CP286 = tested on: CP286
In short: as §1

CP291 = tested on: CP291
In short: as §1

CP297 = tested on: CP297
In short: as §1

CP305 = tested on: CP305
In short: as §1

CP315 = tested on: CP315
In short: as §1

CP325 = tested on: CP325
In short: as §1

CP329 = tested on: CP329
In short: as §1

CP335 = tested on: CP335
In short: as §1

DFO2036 = tested on: DFO2036
In short: as §1

DIV17 = tested on: DIV17
In short: as §1

DIV30 = tested on: DIV30
In short: as §1

Dd2 = tested on: Dd2
In short: as §1

ECU = tested on: ECU
In short: as §1

FAB9 = tested on: FAB9
In short: as §1

GB4 = tested on: GB4
In short: as §1

HB3 = tested on: HB3
In short: as §1

JCK = tested on: JCK
In short: as §1

N140 = tested on: N140
In short: as §1

P93_24 = tested on: P93_24
In short: as §1

P94_40 = tested on: P94_40
In short: as §1

PAD = tested on: PAD
In short: as §1

PC49 = tested on: PC49
In short: as §1

SC27B = tested on: SC27B
In short: as §1

TAB109 = tested on: TAB109
In short: as §1

TAB113 = tested on: TAB113
In short: as §1

TAB165 = tested on: TAB165
In short: as §1

Measured: Potency

CO[C@H]1[C@@H](O)CC(OC2[C@@H](O)CC(OC3[C@@H](O)C[C@H](OC4CC[C@@]5(C)C(CCC6C5CC(O)[C@]5(C)[C@H](C7=CC(=O)OC7)CCC65O)C4)O[C@@H]3C)O[C@@H]2C)O[C@@H]1C (some centres not stated)
inactive: CP252 | CP256 | CP262 | CP265 | CP268 | CP269 | CP286 | CP291 | CP297 | CP305 | CP315 | CP325 | CP329 | CP335 | DFO2036 | DIV17 | DIV30 | Dd2 | ECU | FAB9 | GB4 | HB3 | JCK | N140 | P93_24 | P94_40 | PAD | PC49 | SC27B | TAB109 | TAB113 | TAB165
